Assay outcomes (PubChem BioAssay)
FBW7 act: FBW7 E3 ligase activators, primary screen, biochemical, AlphaScreen, human | normalized activity (activation), % at 26.1 µM | F-box/WD repeat-containing protein 7 (Homo sapiens), Q969H0 | AlphaScreen FBW7–phospho-cyclin E peptide binding, activator screen | 650,000 compounds, 0.13% hits | AID 1259310, 2017; in the data active = normalized activity above about 1.9%;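 note: purified mutant Fbw7 with reduced substrate affinity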
MITF primary: MITF inhibitors, primary screen, biochemical, AlphaScreen, human. AID 1259374, 2018. 650,000 compounds, 0.91% hits. inhibition, % at 2.6 µM. Microphthalmia-associated transcription factor (Homo sapiens), O75030. AlphaScreen MITF homodimerization, bead proximity signal; in the data active = inhibition above about 50%;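 note: 0% = vehicle wells with protein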
Target sequence (O75030 whole entry, looked up): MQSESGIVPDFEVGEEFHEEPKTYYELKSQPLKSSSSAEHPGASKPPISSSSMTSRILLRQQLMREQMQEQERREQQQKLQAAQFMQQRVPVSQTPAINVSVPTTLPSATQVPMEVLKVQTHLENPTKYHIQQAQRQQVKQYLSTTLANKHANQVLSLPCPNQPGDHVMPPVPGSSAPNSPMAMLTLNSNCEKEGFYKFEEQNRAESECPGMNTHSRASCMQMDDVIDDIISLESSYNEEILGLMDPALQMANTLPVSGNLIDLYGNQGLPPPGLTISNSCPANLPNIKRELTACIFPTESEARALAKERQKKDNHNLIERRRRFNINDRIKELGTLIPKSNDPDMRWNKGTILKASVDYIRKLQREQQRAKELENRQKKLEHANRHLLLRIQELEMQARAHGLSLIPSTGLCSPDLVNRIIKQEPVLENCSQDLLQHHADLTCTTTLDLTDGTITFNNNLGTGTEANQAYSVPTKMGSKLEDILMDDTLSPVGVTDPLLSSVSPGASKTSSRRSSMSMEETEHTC
GPR151 activ: activators of human GPR151, primary screen, cell-based, PathHunter beta-arrestin, luminescence; G-protein coupled receptor 151 (Homo sapiens), Q8TDV0; PathHunter beta-arrestin GPR151 cells; activation, % at 11.2 µM; 650,000 compounds, 1% hits; in the data active = activation above about 4.9%;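 note: 0% = median of compound wells and 100% = cells with positive control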
TEAD-YAP inh: TEAD-YAP interaction inhibition, primary screen, TEAD-YAP interaction inhibitor project, luminescence, HEK-TIYL cells; 640,000 compounds, 1.4% hits; TEAD-Gal4/YAP UAS-luciferase luminescence; inhibition, % at 9.12 µM; in the data active = inhibition above about 32%;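 note: 0% = median of test compound wells and 100% = reference inhibitor wells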
MITF confirm: MITF inhibitors, retest of hits, confirmation, biochemical, AlphaScreen, triplicate; AlphaScreen MITF homodimerization, biotin/His-MITF beads; inhibition, % at 2.6 µM; 4,700 compounds, 16% hits; shares compounds with MITF primary;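 active = inhibition above a cutoff derived from the DMSO control wells, cut at about 28% in these data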;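 note: 0% = MITF dimer wells with DMSO only; inhibitors lower the bead chemiluminescence by keeping MITF from dimerizing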
AS interf DR: AlphaScreen optical interference compounds, dose response, counter-screen, biochemical, HTS | shares compounds with MITF primary | AlphaScreen optical interference counterscreen, cell-free | IC50, µM | 480 compounds, 6% hits | AID 1259373, 2018; call rule not given here
AS interf ctr: AlphaScreen optical interference compounds, counter-screen for MITF inhibitor project, biochemical, triplicate. shares compounds with MITF primary. LysRS AlphaScreen counterscreen, signal interference. inhibition, % at 2.6 µM. 4,700 compounds, 7.6% hits. AID 1259376, 2018;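 active = inhibition above a cutoff derived from the DMSO control wells, cut at about 30% in these data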
Numbers without * were called inactive; / = not tested or not shown. Hits are enriched below; roughly 3.4% of the tested compounds scored in any of these assays.

SMILES	FBW7 act	MITF primary	GPR151 activ	TEAD-YAP inh	MITF confirm	AS interf ctr	others
Nc1cc2c(S(=O)(=O)O)cc(S(=O)(=O)O)cc2cc1S(=O)(=O)O	0	52*	0	1	35*	28	AS interf DR=>6.5
Cc1ccc(S(=O)(=O)N2CCN(Cc3ccccc3Cl)CC2)cc1	0	57*	3	-14	-4	-7
CCN1CCN(CCOc2ccc(C#N)cc2)CC1	0	54*	0	9	6	8
O=C1CCC/C(=N/NC(=O)COc2ccccc2-c2ccccc2)C1	0	2	-2	1	/	/
COc1ccc(CN2CCN(Cc3ccc4c(c3)OCO4)CC2)cc1OC	0	82*	0	-1	11	9
Nc1cc2c3c(cc(N)cc3c1)C(=O)N(O)C2=O	-2	106*	0	-8	111*	94*
O=C(c1ccncc1)N1CCN(Cc2ccccc2[N+](=O)[O-])CC1	0	78*	-1	-6	74*	-10	AS interf DR=>6.1
COCCn1c(C)nnc1SCC(N)=O	1	83*	-1	16	6	5
CS(=O)(=O)c1ccccc1C(=O)Nc1nc(-c2ccccn2)cs1	-2	57*	1	19	38*	100*
COC(=O)c1ccc(Cn2c([N+](=O)[O-])cnc2C)cc1	0	78*	-1	-2	-16	-3
Cc1[nH]n(-c2nc3ccccc3[nH]2)c(=O)c1C1OC(=O)c2ccccc21 (stereo unspecified)	0	91*	-1	13	71*	100*
COc1cccc(CN2CCN(Cc3cc(OC)c(OC)c(OC)c3)CC2)c1OC	0	62*	-1	4	-12	-2
Cc1oc(C(=O)O)cc1CSCCSCc1cc(C(=O)O)oc1C	-1	52*	1	1	42*	16	AS interf DR=>6.5
CS(=O)(=O)c1ccc2nc(NC(=O)/C=C/c3cccc([N+](=O)[O-])c3)sc2c1	0	80*	1	1	-9	-6
O=C(CCCNc1ccccc1)N/N=C/c1cccnc1	0	6	2	10	/	/
CN1C(=O)[C@H]2CN(C(=O)NC3CCCCC3)CCN2C(=O)[C@@H]1CO	0	76*	0	0	71*	-11	AS interf DR=>6.5
O=c1[nH]c2ccccc2n1CN1CCc2ccccc2C1	0	51*	1	-1	11	13
O=C(NC1CCCCC1)N1CCN2C(=O)[C@H]3CCCN3C(=O)[C@H]2C1	0	79*	0	-1	73*	1	AS interf DR=>6.5
Fc1ccc(-c2cnn3c(NCc4ccccn4)ccnc23)cc1Cl	1	-4	0	-52	/	/
Cc1csc2nc(-c3ccc(NS(=O)(=O)N(C)C)cc3)cn12	0	13	0	2	/	/
CCOc1ccc(OCCCCN2CCN(C)CC2)cc1	0	86*	2	-7	7	7
O=C(NNc1nc2ccccc2s1)Nc1ccccc1	0	-2	-1	-36	/	/
COc1ccc(OC)c(CN2CCN(C(=O)c3cccc(Cl)c3)CC2)c1	0	66*	-2	0	4	12
O=C(C1CCNCC1)N1CCN(Cc2ccc3c(c2)OCO3)CC1	0	56*	0	-6	9	13
COC(=O)CSc1nc(N)c(C#N)c(-c2ccco2)c1C#N	0	-11	1	0	/	/
SMILES	FBW7 act	MITF primary	GPR151 activ	TEAD-YAP inh	MITF confirm	AS interf ctr	others
CCCCn1c(SCC(=O)Nc2ccccc2OC)nc2ccsc2c1=O	0	58*	-1	2	-1	1
COc1ccc([N+](=O)[O-])cc1N(CC(=O)O)S(C)(=O)=O	0	59*	1	2	0	11
C[C@]12CCCCC1CCC1C2CC[C@]2(C)C(N)CCC12 (stereo partly specified)	0	-2	2	-10	/	/
COc1ccccc1N1CCN(c2nc(Nc3ccc(Cl)cc3)c3cnn(C)c3n2)CC1	0	-3	2	-5	/	/
COc1ccccc1CN(C)CCc1ccccn1	1	67*	-1	7	-7	-3
CCN(CC)CCCNCC(=O)Nc1cc(C)on1	1	1	-2	8	/	/
O=[N+]([O-])c1ccc(-c2nsc3c(N4CCN(Cc5cccnc5)CC4)ncnc23)cc1	0	13	0	-14	/	/
COc1ccc2c(Cl)c(C(=O)n3cnc4ccccc43)sc2c1	0	-2	-1	4	/	/
COc1cc(/C=N\NC(=O)c2c(C)nc3sccn23)ccc1O	0	21	0	16	/	/
O=C(N/N=C/c1ccc(C(F)(F)F)cc1)c1ccc(O)cc1O	0	69*	-2	-14	7	25
CN(CCc1ccccn1)S(=O)(=O)c1ccc(F)cc1	0	75*	1	-2	2	2
NCCCC[C@@H]1NC(=O)[C@H]2CN(Cc3ccccc3)CCN2C1=O	0	-2	2	10	/	/
Cc1ccc(CNC(=O)C(=O)NCc2ccc(Cl)cc2)cc1	0	11	0	3	/	/
Cc1ccc(SCC(=O)NC2CC2)cc1	0	15	-1	-19	/	/
COc1ccc(C(OCC(O)CNCCN(C)C)c2ccc(OC)cc2)cc1 (stereo unspecified)	1	67*	-1	-2	11	10
Cc1cc(NC(=O)COC(=O)c2ccc(NC(N)=O)cc2)ccc1Br	0	52*	-1	-5	-5	1
Cc1ccc(C)c(N2C(=O)/C(=C/c3ccc(Cl)cc3)C=C2c2ccccc2)c1	0	0	-1	4	/	/
CN1CCN(CCOc2cccc([N+](=O)[O-])c2)CC1	0	3	0	8	/	/
Cc1ccc(CN2CCNC(=O)C2CC(=O)N2CCCN(c3ncccn3)CC2)o1 (stereo unspecified)	0	-17	1	-1	/	/
O=S(=O)(c1ccc(F)cc1)N1CCN(C2CCCCC2)CC1	0	85*	2	15	1	12
CCC(=O)c1ccc2cc(OC)ccc2c1	0	82*	2	-13	1	13
Cc1ccccc1CN1CCN(S(=O)(=O)c2ccc([N+](=O)[O-])cc2)CC1	0	71*	-1	4	25	23
